Results on 14 compounds are retold here after PubChem BioAssay (NCI).

Holding throughout (experiment): NCI-60 one-dose screen, 48 h (100 = growth as untreated, 0 = no growth, -100 = all killed)
Conditions in all cases: 10 µM unless noted

The test system of assay [1] is NCI-H23 lung.
The test system of assay [2] is NCI-H226 lung.
Assay [3] deals with NCI-H322M lung.
Assay [4] deals with HOP-62 NSCLC.
Assay [5] deals with NCI-H460 lung.
The subject of assay [6] is HOP-92 NSCLC.
For assay [7], the system named is NCI-H522 lung.
The subject of assay [8] is A549/ATCC NSCLC.
Assay [9] deals with 786-0 renal.
The test system of assay [10] is COLO 205 colon.

Compounds without any hit were thinned out: in the full panel of roughly 83,000, 20% have a hit.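 Assay: single dose, 48 h. Readout: percent growth (0 = no net growth; negative = cell death). Active: <10.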 A number with no mark means an inactive call. Calls of active or inactive are those of the source.

`C/C(=N\NC(=O)c1ccccc1O)c1cccc(/C(C)=N/NC(=O)c2ccccc2O)n1`: the growth in [1] is 44.4%; in assay [2] it was 50%; in [3] it was 38.7%; in assay [4], 30.3%; in assay [5], 21.3%; in [6] it was 43.5%. Also, the growth in assay [7] is 61.4%; in [8], 54.6%; in assay [9] it was 33.6%; in [10] it was 35.2%.
In the case of `Cc1nn(-c2ccccc2)c(Oc2ccccn2)c1-c1nc2ccccc2s1`, the growth in assay [1] was 87.7%; in [2] it was 93.8%; in [3] it was 93.3%; in assay [4], 112%; in assay [5] it was 106%; in assay [6], 80.9%. Also, the growth in assay [7] is 82.2%; in [8] it was 92.9%; in assay [9], 104%; in [10], 110%.
In the case of `COC(=O)CNC(=O)[C@H](Cc1ccccc1)NCc1ccncc1`, the growth in assay [1] is 101%; in [2], 109%; in assay [3], 101%; in assay [4], 97.3%; in assay [5], 108%; in assay [6] it was 103%. Further, the growth in assay [7] is 84.5%; in assay [8] it was 85.6%; in assay [9], 105%; in [10], 109%.
As to `CN(C)CC(=O)Nc1ccc2ncnc(Nc3ccc(Oc4cccc(C(F)(F)F)c4)c(Cl)c3)c2c1`, the growth was 75.9% in assay [1]; 80.7% in assay [2]; 45.3% in [3]; 76.5% in assay [4]; 8.52% (active) in assay [5]; 37.9% in assay [6]. Also, the growth is 67.7% in assay [7], 47.5% in assay [8], 59.4% in assay [9] and 35.9% in assay [10].
Consider `CO/N=C(/C)c1ccc(NC(=O)CSc2nnc(-c3ccncc3)n2-c2ccccc2)cc1`, for which the growth in [1] was 46.9%; in assay [2] it was 24.2%; in assay [3], 84.9%; in assay [4], 39.2%; in assay [5], 15.9%; in assay [6], 3.16% (active). In addition, the growth was -8.08% (active) in assay [7], 68.4% in assay [8], -43.1% (active) in assay [9] and 104% in assay [10].
As to `OCCOCCN(Cc1ccccn1)Cc1cc(I)cc(I)c1O`, the growth was 90.2% in [1]; 83.1% in [2]; 82.9% in assay [3]; 84.9% in assay [4]; 90.2% in assay [6]; 74.4% in assay [7]. The growth is 88.5% in assay [8], 85.2% in assay [9] and 107% in assay [10].
In the case of `O=C1N[C@@H]2NC(=[N+]3CCOCC3)N[C@@H]2N1`, the growth in [1] was 103%; in assay [2] it was 94.8%; in assay [3], 96.3%; in assay [4] it was 103%; in assay [6], 120%; in assay [7], 92.9%. Moreover, the results for the growth in assay [8], in assay [9] and in assay [10] were 101%, 98.8% and 115%, respectively.
Take `O=C(Nc1ccc(NC(=O)c2cc(=O)[nH]c3ccccc23)cc1)Nc1cccc(C(F)(F)F)c1`: the growth in assay [1] was 62.3%; in assay [2], 87.9%; in assay [3], 62.5%; in [4], -7.24% (active); in assay [5], 15.3%; in [6], 42.6%. The growth in assay [7] is 72.3%; in assay [8], 86.3%; in [9], 99.3%; in assay [10], 70.1%.
As to `C=CCn1c(SCC(=O)Nc2ccc(C(=O)/C=C/c3cc4cc(OC)ccc4nc3Cl)cc2)nnc1-c1ccc(Br)cc1`, the growth in assay [1] was 78%; in assay [2] it was 89.4%; in [3], 81.9%; in assay [4] it was 99.3%; in [6] it was 70.1%; in [7] it was 52.9%. Moreover, the values for the growth in [8], in assay [9] and in assay [10] were 70.7%, 80.9% and 112%, respectively.
In the case of `COc1cc(-c2nc(SCCC(C)C)nc(Nc3ccccc3Cl)c2C#N)cc(OC)c1OC`, the growth was 101% in assay [1]; 102% in assay [2]; 100% in assay [3]; 110% in assay [4]; 91% in assay [6]; 84.5% in assay [7]. Besides, the growth was 92.1% in assay [8], 92.4% in assay [9] and 109% in assay [10].
Consider `COc1ccc(-c2ccc3cnc4sc(-c5ccc(OC)cc5)nc4c3n2)cc1`, for which the growth in assay [1] is 91%; in [2] it was 85.7%; in assay [3] it was 86.7%; in [4], 97.8%; in [6] it was 100%; in [7] it was 87.4%. Further, the growth is 93.1% in [8], 106% in assay [9] and 104% in assay [10].
As to `CC(=O)OCc1nc(C#N)c(N(C)C)o1`, the growth in assay [1] was 102%; in assay [2], 97.3%; in assay [3], 99.8%; in [4], 91.4%; in assay [5], 103%; in assay [6], 83%. In addition, the growth is 90.3% in [7], 92.5% in [8], 95% in [9] and 105% in assay [10].
For `C#CCOc1ccc2ncnc(Nc3cccc(NC(=O)C=C)c3)c2c1`, the growth in assay [1] is 80.7%; in assay [2] it was 76.2%; in [3], 61.1%; in [4] it was 63.6%; in assay [6], 66.1%; in [7], 50.3%. Also, the growth in [8] is 56.4%; in assay [9], 56.4%; in [10] it was 87.5%.
With `C=C(C)[C@@H]1CC[C@]2(C(=O)NCCNCCN)CC[C@]3(C)[C@H](CC[C@@H]4[C@@]5(C)C/C(=C/c6ccncc6)C(=O)C(C)(C)[C@@H]5CC[C@]43C)[C@@H]12`, the growth is 97.2% in assay [1]; 100% in assay [2]; 94.2% in assay [3]; 101% in assay [4]; 75.5% in assay [6]; 94.7% in assay [7]. Further, the growth in assay [8] is 99.9%; in assay [9] it was 90.2%; in assay [10], 88.9%.
